Screening results (PubChem)
PDI inh = inhibitors of human protein disulfide isomerase | PDI insulin aggregation turbidity, A650, 90 min | inhibition, % at 10 µM | AID 588391 | P07237 | 350,000 compounds, 0.052% hits;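 active means mean inhibition across replicates of 30% or more, whatever share of single replicates reach that level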
ERp5 inh = blocks human ERp5 reductase activity on insulin | ERp5 insulin aggregation, absorbance 650 nm, 90 min | Q15084 | inhibition, % at 9.99 µM | 350,000 compounds, 0.05% hits;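 active means mean replicate inhibition above about 25%, with every replicate also reaching it, limit read from the data, passing the limit was not always enough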
SIRT5 inh = blocks human SIRT5 desuccinylation of peptide; Q9NXA8; Purified SirT5, succinyl-peptide AMC, trypsin-coupled fluorescence; inhibition, % at 15 µM; 330,000 compounds, 1.1% hits; in the data active means inhibition above about 15%
ERAP1 inh = blocks human ERAP1 aminopeptidase activity. recombinant ERAP1, Leu-AMC fluorescence, 60 min. AID 652197. 340,000 compounds, 0.15% hits. Q9NZ08. inhibition, % at 10.7 µM;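 active means mean replicate inhibition of at least 30%, or all replicates individually reaching that 30% level; inactive means mean below 30% and not every replicate reaching it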;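 further: 0% = neutral control wells and 100% = L-leucinethiol positive control wells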
HDAC3 inhib = human HDAC3 inhibition. 320,000 compounds, 0.15% hits. AID 2718. recombinant HDAC3, fluorogenic peptide/trypsin coupled, fluorescence. O15379. inhibition, % at 8.3 µM; in the data active means inhibition above about 26%, passing the limit was not always enough
Target sequence (O15379 whole entry, looked up): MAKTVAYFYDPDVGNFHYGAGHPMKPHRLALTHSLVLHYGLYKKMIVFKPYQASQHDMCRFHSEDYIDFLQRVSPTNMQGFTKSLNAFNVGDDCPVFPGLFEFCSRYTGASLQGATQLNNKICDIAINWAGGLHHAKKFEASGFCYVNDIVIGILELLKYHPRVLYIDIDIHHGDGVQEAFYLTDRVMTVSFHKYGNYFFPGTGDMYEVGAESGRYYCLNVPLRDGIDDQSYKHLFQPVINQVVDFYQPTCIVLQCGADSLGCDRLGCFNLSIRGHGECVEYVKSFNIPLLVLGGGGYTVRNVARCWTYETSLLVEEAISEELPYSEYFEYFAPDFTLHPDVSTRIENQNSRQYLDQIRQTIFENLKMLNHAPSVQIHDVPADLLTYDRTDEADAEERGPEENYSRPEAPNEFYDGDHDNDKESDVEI
Active calls of the source: *; ? = inconclusive; . = no result given; ! = not confirmed by another sample. The entries come from a sample that favours hits as a whole.

SMILES	PDI inh	ERp5 inh	SIRT5 inh	ERAP1 inh	HDAC3 inhib
C[C@H](CO)N1C[C@H](C)[C@@H](CN(C)Cc2ccc(Oc3ccccc3)cc2)Oc2c(NC(=O)Nc3ccccc3)cccc2C1=O	.	1.6	7.1	2.2	.
CCC(=O)N1CC[C@@H]2[C@@H](CO)Nc3ccc(C#Cc4cccnc4)cc3[C@@H]21	.	6.6	18.9*	3.6	.
COC(=O)C1=NNC2(c3ccc(Cl)cc3)C(=O)N(c3ccc(Cl)cc3)C(=O)C12 (stereo not drawn)	5.5	.	.	.	11.7
CCC1CCc2sc(C(=O)OCC(=O)N(CCOC)c3c(N)n(Cc4ccccc4)c(=O)[nH]c3=O)cc2C1 (stereo not drawn)	3.8	-2.6	1.3	-4.1	-2.2
C[C@H](CO)N1C[C@H](C)[C@H](CN(C)Cc2ccncc2)Oc2cc(Br)ccc2S1(=O)=O	.	-0.6	15.2*	-2.4	.
Cc1ccc(S(=O)(=O)Nc2ccc3c(c2)C(=O)N([C@H](C)CO)C[C@@H](C)[C@H](CN(C)S(=O)(=O)c2ccc(Cl)cc2)O3)cc1	.	-6.0	16.0*	-3.0	.
COc1cccc(S(=O)(=O)N(C)C[C@@H]2Oc3cc(C4=CCCCC4)ccc3S(=O)(=O)N([C@H](C)CO)C[C@@H]2C)c1	.	1.2	26.4*	-2.3	.
O=C1c2cccc3cccc(c23)C(=O)N1OS(=O)(=O)c1ccccc1	-52.1	.	.	.	2.3
CS(=O)(=O)N(CC(=O)N1CCN(Cc2ccccc2)CC1)c1ccc(F)cc1	3.8	-0.8	-2.0	0.1	10.2
CCCNC(=O)N1[C@H](CO)[C@@H]2c3ccccc3N(C(=O)Nc3ccc(F)cc3)C[C@@H]21	.	1.1	3.5	-2.7	.
CN(C)CC(=O)N1CC2(C1)[C@@H](c1ccccc1)[C@@H](CO)N2C(=O)C1CCCCC1	.	-1.1	1.4	0.3	.
CN(C)c1ccc(C=c2c3cc(O)ccc3n3c2cc(-c2ccccc2)[n+]3C)cc1	-0.2	-4.6	3.1	55.9*	.
C=CC[C@H](CC(=O)N[C@H](CO)Cc1ccccc1)C(=O)N[C@@H](COC(=O)[C@H](CC=C)CC(=O)OC(C)(C)C)Cc1c[nH]c2ccccc12	5.7	5.0	-1.1	-1.4	44.3*
C[C@H](CO)N1C[C@H](C)[C@H](CN(C)CC2CCOCC2)Oc2ncc(C#C[C@@H](C)O)cc2C1=O	.	-0.1	-1.2	2.5	.
COc1ccc2c3c([nH]c2c1)[C@H](CO)N(Cc1ccccc1OC)CC31CN(C)C1	.	6.2	.	53.2*	.
COCC(=O)N1CC2(C1)CN(Cc1ccccc1F)[C@H](CO)c1[nH]c3cc(OC)ccc3c12	.	33.6*	0.3	5.2	.
CCN1C(=O)c2cccc3cccc1c23	0.6	-1.0	-2.5	43.8*	19.2
CCC(NC(=O)NCc1ccccc1)(C(F)(F)F)C(F)(F)F	-14.0	2.6	30.5*	-2.3	-1.2
Nc1nc(CSc2ccccc2)nc(N2CCCCC2)n1	3.1	-4.3	1.8	-3.2	-1.7
CC(=O)N1CC[C@@H]2[C@H](CO)Nc3ccc(C#Cc4cccnc4)cc3[C@@H]21	.	-3.3	17.9*	3.3	.
CCCCCC(=O)Nc1nc(C)c(-c2csc(Nc3cc(Cl)ccc3OC)n2)s1	11.5	-5.7	24.2*	-0.2	-17.5
O=S(=O)(c1ccccc1)N1CCCCN2[C@H](C1)[C@@H](c1ccc(C#CC3CCCC3)cc1)[C@@H]2CO	.	-3.8	15.3*	0.8	.
CCOc1cc(C2CC(=O)N3CN(C4CCCCC4)CSC3=C2C#N)ccc1O (stereo not drawn)	.	0.4	2.1	5.9	?
O=C(NNc1ccccc1C(F)(F)F)c1sccc1Br	-3.8	-2.9	20.3*	.	-1.7
COCC(=O)N(C)C[C@@H]1Oc2cc(C#CC(C)(C)O)ccc2S(=O)(=O)N([C@H](C)CO)C[C@H]1C	.	-37.1	-3.1	-0.5	.
Cc1ccc(S(=O)(=O)NNC(=O)c2c(O)c3ccccc3[nH]c2=O)cc1	5.3	-2.3	17.1*	1.5	.
C[C@H](CO)N1C[C@H](C)[C@H](CN(C)C)OCCCC[C@H](C)Oc2ccc(NC(=O)CCC(F)(F)F)cc2C1=O	.	3.0	-2.8	3.4	.
O=C(C[C@H]1C[C@H]2c3cc(NC(=O)Nc4ccc(F)cc4)ccc3O[C@H]2[C@@H](CO)O1)NC1CCCCC1	.	5.4	2.3	.	.
